These results are taken from PubChem BioAssay (NCATS).

Results filed as inconclusive are left out. Unmarked numbers belong to inactive results. The source made the active and inactive calls. Calls follow the shape of the dose curve; as a rule, active = well fitted cell-killing curve with a large enough effect; inconclusive = small, poorly fitted or top-dose-only effect, or effect the other way; inactive = flat fitted curve, though single readings scatter.
% is scaled to controls: 0 for no effect and ±100 for the full control effect; potency is read from the fitted curve at half-maximal effect.

The test system of the experiment is Es-2. The experiment can be described thus: Primary qHTS to identify gynecologic anti-cancer compounds using libraries of approved drugs and bioactive compounds (AID 1345084). Also: nearly all actives have a fitted effect of over 55% in size. Conditions: Gynecologic cancer cell panel viability, ATPlite luminescence, 48 h; series mostly up to 57.5 µM; activity change, negative = cytotoxicity: at the top concentration. The essentials: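 48 h compound exposure at 37 C, 5% CO2; five-point qHTS. ATPlite luminescence readout of cell ATP.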
Take `COc1nccc(-c2c(-c3ccc(F)cc3)ncn2C2CCC(O)CC2)n1` (stereo unspecified): the “activity change, negative = cytotoxicity” value was -5.73%.

Consider `CNc1nc(Nc2ccc(C(=O)N3CCOCC3)cc2OC)ncc1Cl`, for which the “activity change, negative = cytotoxicity” value was 9.18%.

With `O=C1C(c2c(O)[nH]c3ccccc23)=Nc2ccccc21`, the “activity change, negative = cytotoxicity” value is -0.188% [at 25.3 µM].

For `COc1cc(Nc2nc3ccccc3nc2NS(=O)(=O)c2ccc(NC(=O)c3ccc(C)c(OC)c3)cc2)cc(OC)c1`, the “activity change, negative = cytotoxicity” value is -1.34%.

`NS(=O)(=O)c1cc(Cl)c(Cl)c(S(N)(=O)=O)c1`: the “activity change, negative = cytotoxicity” value is 3.07%.

In the case of `CN1C(=O)C(Cc2c[nH]c3ccccc23)NC1=S` (stereo unspecified), the “activity change, negative = cytotoxicity” value was -0.178% [at 25.3 µM].

On to `CN1c2ccccc2C(=O)N2CCc3c([nH]c4ccccc34)C21` (stereo unspecified), for which the Potency was 14.1 µM (active).

For `CNC(=O)c1c(-c2ccc(F)cc2)oc2cc(N(CCO)S(C)(=O)=O)c(C3CC3)cc12`, the “activity change, negative = cytotoxicity” value is 3.51%.

As for `CC1CCN(c2cc(N3CCN(C)CC3)ccc2NC(=O)c2cc(C#N)c[nH]2)CC1`, the “activity change, negative = cytotoxicity” value was 2.74%.

In the case of `COc1ccnc(CS(=O)c2nc3ccc(OC(F)F)cc3[nH]2)c1OC` (stereo unspecified), the “activity change, negative = cytotoxicity” value is -3.42%.

Consider `c1cc(OCCN2CCCCC2)cc(-c2n[nH]c3ccc(-c4ncn[nH]4)cc23)c1`, for which the “activity change, negative = cytotoxicity” value is -4.86%.

As to `O=C(CO)N1CCC(c2[nH]nc(-c3ccc(Cl)cc3)c2-c2ccncn2)CC1`, the “activity change, negative = cytotoxicity” value was -7.06%.

On to `Cc1ccccc1-n1c(Cn2nc(-c3cccc(O)c3)c3c(N)ncnc32)nc2cccc(C)c2c1=O`, for which the “activity change, negative = cytotoxicity” value is -0.686%.

Turning to `CC(C)(OCc1nn(Cc2ccccc2)c2ccccc12)C(=O)O`, the “activity change, negative = cytotoxicity” value is 10.6%.

As to `Nc1ccc(-c2ccc3ncc4ccc(=O)n(-c5cccc(C(F)(F)F)c5)c4c3c2)cn1`, the Potency was 0.316 µM (active).

In the case of `Cc1ccccc1C(C(=O)NC1CCCCC1)N(C(=O)CNc1ccc(C#N)cc1)c1cccc(F)c1` (stereo unspecified), the “activity change, negative = cytotoxicity” value was 4%.
